# According to PubChem BioAssay (NCI):
# About 79,000 compounds went through this panel and 15% of them were active in at least one assay; those are over-represented in the sample as a whole. Values without a mark were called inactive. The source made the active and inactive calls. Rule as the data show it: active = growth inhibition above about 70%; inactive = the rest.
# Assays:
# [1] = NCI Yeast Anticancer Drug Screen. Data for the rad52 strain (AID 147);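 also: 0% = growth of vehicle-treated control cultures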; conditions: S. cerevisiae rad52 mutant growth inhibition, hits give high values
# Outline: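 DNA repair-defective yeast; compound exposure; growth scored against vehicle controls.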
# [2] = NCI Yeast Anticancer Drug Screen. Data for the wt1 strain (AID 149);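 also: 0% = growth of vehicle-treated wt1 cultures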; conditions: S. cerevisiae wt1 strain (SPY 50644) growth inhibition, hits give high values
# Outline: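 Each compound is tested on wt1 yeast and the loss of growth versus vehicle gives the inhibition value.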
# [3] = NCI Yeast Anticancer Drug Screen. Data for the rad50EPP+ strain (AID 151);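 also: 0% = growth of vehicle-treated control cultures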; conditions: S. cerevisiae rad50 mutant strain, hits give high values
# Outline: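 rad50EPP+ yeast treated with test compounds. Readout: growth vs vehicle control.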
# [4] = NCI Yeast Anticancer Drug Screen. Data for the mgt1 strain (AID 153); conditions: S. cerevisiae mgt1 mutant growth inhibition, hits give high values
# Outline: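 Growth inhibition relative to vehicle controls was scored for the mgt1 yeast strain after compound exposure.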
# [5] = NCI Yeast Anticancer Drug Screen. Data for the rad50 strain (AID 155);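 also: 0% = growth of vehicle-only cultures of the same strain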; conditions: S. cerevisiae rad50 strain growth inhibition, hits give high values
# Outline: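 Vehicle-treated cultures provide the reference for the growth inhibition reported for compound-exposed, repair-deficient yeast.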
# [6] = NCI Yeast Anticancer Drug Screen. Data for the mec2-1 strain (AID 157); conditions: S. cerevisiae mec2-1 strain, hits give high values
# Outline: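 Growth inhibition is read against vehicle-treated controls after compound exposure of the mec2-1 yeast strain, which is defective in DNA damage repair or cell cycle control.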
# [7] = NCI Yeast Anticancer Drug Screen. Data for the sgs1 mgt1 strain (AID 161);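 also: 0% = growth of cultures given vehicle only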; conditions: S. cerevisiae sgs1 mgt1 strain, hits give high values
# Outline: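 This yeast growth screen uses a strain with defined DNA-repair lesions; compound-treated growth is compared with vehicle-treated growth.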
# [8] = NCI Yeast Anticancer Drug Screen. Data for the CLN2oe strain (AID 163);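 also: 0% = growth of vehicle-only control cultures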; conditions: S. cerevisiae CLN2oe strain, hits give high values
# Outline: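 Compound-treated yeast; growth vs vehicle ctrl = % inhibition. Genetically altered strain (cell-cycle control).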
# [9] = NCI Yeast Anticancer Drug Screen. Data for the cln2 rad14 strain (AID 165);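 also: 0% = growth equal to vehicle treated cultures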; conditions: S. cerevisiae cln2 rad14 strain, hits give high values
# Outline: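 Growth inhibition, relative to vehicle-treated controls, is the read-out. The test organism is a yeast strain with defined genetic alterations, cln2 rad14.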
# [10] = NCI Yeast Anticancer Drug Screen. Data for the bub3 strain (AID 167); conditions: S. cerevisiae bub3 mutant strain, hits give high values
# Outline: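 Mutant yeast screening strain plus compound; vehicle-treated cultures serve as the 0% inhibition reference.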
# [11] = NCI Yeast Anticancer Drug Screen. Data for the wt2 strain (AID 169); conditions: S. cerevisiae wt2 strain growth inhibition, hits give high values
# Outline: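 Compound exposure of yeast; growth compared with vehicle controls; inhibition reported.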
# [12] = NCI Yeast Anticancer Drug Screen. Data for the mlh1 strain (AID 171);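 also: 0% = growth of vehicle-treated control cultures of the same strain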; conditions: S. cerevisiae mlh1 strain growth inhibition, hits give high values
# Outline: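 Compounds are applied to a genetically altered yeast strain, and its growth is compared with that of vehicle-treated cultures to give percent inhibition.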
# [13] = NCI Yeast Anticancer Drug Screen. Data for the sgs1 strain (AID 173);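 also: 0% = growth of vehicle-only control cultures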; conditions: S. cerevisiae sgs1 mutant, hits give high values
# Outline: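 Compounds applied to genetically altered yeast; growth compared with vehicle-treated cultures to give % inhibition.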
# [14] = NCI Yeast Anticancer Drug Screen. Data for the mlh1 rad18 strain (AID 175); conditions: S. cerevisiae mlh1 rad18 strain growth inhibition, hits give high values
# Outline: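 Cells of a genetically altered yeast strain, deficient in DNA damage repair, were treated with compound. Their growth was then compared with that of vehicle-treated cultures to give inhibition.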
# [15] = NCI Yeast Anticancer Drug Screen. Data for the rad18 strain (AID 177); conditions: S. cerevisiae rad18 mutant growth inhibition, hits give high values
# Outline: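 Compounds are applied to a repair-deficient yeast strain, and growth is compared with that of vehicle-treated cultures to give percent inhibition.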
# [16] = at 5.0 µM (retest, dose inferred, filed as 0.5)
# [17] = at 50.0 µM (retest, dose inferred, filed as 5.0)
smiles,measurement,setting,value
CCCCN1C(=O)N(c2ccc(OCC)cc2)C2N(CCCC)C1C(C)(C)C2(C)C (stereo not drawn),growth inhibition,[1]; at 1.2 µM,-6%
same,growth inhibition,[1]; at 3.7 µM,-13%
same,growth inhibition,[1]; at 11.0 µM,3%
same,growth inhibition,[1]; at 33.0 µM,30%
same,growth inhibition,[1]; at 100.0 µM,86% (active)
same,growth inhibition,[2]; at 1.2 µM,-3%
same,growth inhibition,[2]; at 3.7 µM,3%
same,growth inhibition,[2]; at 11.0 µM,9%
same,growth inhibition,[2]; at 33.0 µM,19%
same,growth inhibition,[2]; at 100.0 µM,52%
same,growth inhibition,[3]; at 1.2 µM,-7%
same,growth inhibition,[3]; at 3.7 µM,-6%
same,growth inhibition,[3]; at 11.0 µM,7%
same,growth inhibition,[3]; at 33.0 µM,19%
same,growth inhibition,[3]; at 100.0 µM,30%
same,growth inhibition,[4]; at 1.2 µM,-4%
same,growth inhibition,[4]; at 3.7 µM,-7%
same,growth inhibition,[4]; at 11.0 µM,-6%
same,growth inhibition,[4]; at 33.0 µM,-7%
same,growth inhibition,[4]; at 100.0 µM,5%
same,growth inhibition,[5]; at 1.2 µM,-17%
same,growth inhibition,[5]; at 3.7 µM,-18%
same,growth inhibition,[5]; [16],0%
same,growth inhibition,[5]; at 11.0 µM,9%
same,growth inhibition,[5]; at 33.0 µM,35%
same,growth inhibition,[5]; [17],50%
same,growth inhibition,[5]; at 50.0 µM,49.6%
same,growth inhibition,[5]; at 100.0 µM,84% (active)
same,growth inhibition,[6]; at 1.2 µM,-5%
same,growth inhibition,[6]; at 3.7 µM,-4%
same,growth inhibition,[6]; [16],4%
same,growth inhibition,[6]; at 11.0 µM,-5%
same,growth inhibition,[6]; at 33.0 µM,-5%
same,growth inhibition,[6]; [17],62%
same,growth inhibition,[6]; at 50.0 µM,19.9%
same,growth inhibition,[6]; at 100.0 µM,22%
same,growth inhibition,[7]; [16],12%
same,growth inhibition,[7]; [17],82% (active)
same,growth inhibition,[7]; at 50.0 µM,65.3%
same,growth inhibition,[8]; at 1.2 µM,-10%
same,growth inhibition,[8]; at 3.7 µM,-9%
same,growth inhibition,[8]; at 11.0 µM,-10%
same,growth inhibition,[8]; at 33.0 µM,-10%
same,growth inhibition,[8]; at 100.0 µM,0%
same,growth inhibition,[9]; [16],-3%
same,growth inhibition,[9]; [17],13%
same,growth inhibition,[9]; at 50.0 µM,21.1%
same,growth inhibition,[10]; at 1.2 µM,-9%
same,growth inhibition,[10]; at 3.7 µM,-7%
same,growth inhibition,[10]; [16],-2%
same,growth inhibition,[10]; at 11.0 µM,-12%
same,growth inhibition,[10]; at 33.0 µM,-11%
same,growth inhibition,[10]; [17],24%
same,growth inhibition,[10]; at 50.0 µM,27.9%
same,growth inhibition,[10]; at 100.0 µM,25%
same,growth inhibition,[11]; at 1.2 µM,-3%
same,growth inhibition,[11]; at 3.7 µM,4%
same,growth inhibition,[11]; at 11.0 µM,12%
same,growth inhibition,[11]; at 33.0 µM,26%
same,growth inhibition,[11]; at 100.0 µM,91% (active)
same,growth inhibition,[12]; at 1.2 µM,-6%
same,growth inhibition,[12]; at 3.7 µM,-11%
same,growth inhibition,[12]; at 11.0 µM,-9%
same,growth inhibition,[12]; at 33.0 µM,-3%
same,growth inhibition,[12]; at 100.0 µM,79% (active)
same,growth inhibition,[13]; at 1.2 µM,-2%
same,growth inhibition,[13]; at 3.7 µM,-2%
same,growth inhibition,[13]; at 11.0 µM,20%
same,growth inhibition,[13]; at 33.0 µM,57%
same,growth inhibition,[13]; at 100.0 µM,95% (active)
same,growth inhibition,[14]; [16],13%
same,growth inhibition,[14]; [17],84% (active)
same,growth inhibition,[14]; at 50.0 µM,54.1%
same,growth inhibition,[15]; at 1.2 µM,-7%
same,growth inhibition,[15]; at 3.7 µM,0%
same,growth inhibition,[15]; at 11.0 µM,27%
same,growth inhibition,[15]; at 33.0 µM,74% (active)
same,growth inhibition,[15]; at 100.0 µM,93% (active)
